Compounds without any hit were thinned out: in the full panel of roughly 79,000, 15% have a hit. Values without a mark were called inactive. The source made the active and inactive calls. Rule as the data show it: active = growth inhibition above about 70%; inactive = the rest. Where a SMILES comes first, the peptide text is derived from it.
Columns and labels:
[1] = NCI Yeast Anticancer Drug Screen. Data for the rad50 strain (AID 155);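 also: 0% = growth of vehicle-only cultures of the same strain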; details: S. cerevisiae rad50 strain growth inhibition; at 50.0 µM; stronger effect = higher value
In short: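 Inhibition values express reduced yeast growth in compound-treated cultures relative to vehicle-treated controls.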

[2] = NCI Yeast Anticancer Drug Screen. Data for the mec2-1 strain (AID 157); details: S. cerevisiae mec2-1 strain, at 50.0 µM, stronger effect = higher value
In short: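 Compounds were applied to mec2-1 yeast cells. Their growth was then compared with that of vehicle-treated cultures to give growth inhibition.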

[3] = NCI Yeast Anticancer Drug Screen. Data for the sgs1 mgt1 strain (AID 161);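 also: 0% = growth of cultures given vehicle only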; details: S. cerevisiae sgs1 mgt1 strain, at 50.0 µM, stronger effect = higher value
In short: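 Yeast cells carrying a defined DNA-repair defect were exposed to test compounds. Growth inhibition was measured relative to vehicle-treated controls.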

[4] = NCI Yeast Anticancer Drug Screen. Data for the cln2 rad14 strain (AID 165);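 also: 0% = growth equal to vehicle treated cultures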; details: S. cerevisiae cln2 rad14 strain, at 50.0 µM, stronger effect = higher value
In short: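 Strain: cln2 rad14 yeast, altered in cell cycle control and DNA damage repair. Read-out: growth inhibition vs vehicle.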

[5] = NCI Yeast Anticancer Drug Screen. Data for the bub3 strain (AID 167); details: S. cerevisiae bub3 mutant strain, at 50.0 µM, stronger effect = higher value
In short: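 Steps: expose the mutant yeast strain to compound; grow alongside vehicle-treated cultures; measure growth; express inhibition against the vehicle cultures.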

[6] = NCI Yeast Anticancer Drug Screen. Data for the mlh1 rad18 strain (AID 175); details: S. cerevisiae mlh1 rad18 strain growth inhibition; at 50.0 µM; stronger effect = higher value
In short: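 A repair-deficient yeast strain is exposed to test compound, and growth is scored relative to vehicle-treated controls.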

Compound | growth inhibition [1] | growth inhibition [2] | growth inhibition [3] | growth inhibition [4] | growth inhibition [5] | growth inhibition [6]
O=C(C[n+]1csc2ccccc21)c1ccc(I)cc1 | -15.3% | -0.65% | -9.15% | -12.8% | -4.8% | 20.4%
Cc1nc(N)nc(C)c1N=Nc1ccc(Br)cc1Br | 41.2% | 4.5% | 20.5% | 5.05% | 0.6% | 15%
CC(=O)C1CCC2C3C=C(C)C4=CC(=O)CCC4(C)C3(F)C(=O)CC12C (stereo unspecified) | 13.8% | -12.2% | 6% | -13.1% | 14.2% | 15.9%
CCOc1ccc(Cc2ccccc2)cc1 | -8.95% | -23.9% | -7% | 1.5% | -8.25% | -5.35%
OC1CC2CCC(C1)N2c1ccccc1 (stereo unspecified) | 2.35% | 4.95% | 16.6% | -29.9% | 19.1% | 14.3%
COc1cc(OC)nc(NS(=O)(=O)c2ccc(N)cc2)n1 | 6% | -3.8% | 20.9% | 19.6% | 10.3% | 6.65%
CC(=O)Nc1ccccc1O | -4.75% | -15.2% | -0.85% | -18.3% | 0.35% | 14.2%
COc1cc(-c2ccc([NH2+][B-](F)(F)F)c(OC)c2)ccc1[NH2+][B-](F)(F)F | 21.7% | -2.05% | 37.3% | 29.1% | 9.1% | 18.9%
CC(=O)OCC1OC(OC(C)=O)C(NC(=O)c2ccc(Br)cc2)C(OC(C)=O)C1OC(C)=O (stereo unspecified) | 42.1% | 19.4% | 39.5% | 19.6% | -1.1% | 31.8%
O=C(Nc1ccc(N=C=S)cc1Cl)c1ccc2ccccc2c1O | 15.6% | 14.3% | 6.75% | 12.6% | 4.05% | 8.25%
O=C1OC(/C=C/c2ccccc2)C(=O)C1=O (stereo unspecified) | -4% | -4.55% | -3.9% | 25.4% | -9.75% | -9.95%
COC(=O)CC(C)(O)CCCC(C)C (stereo unspecified) | 11.2% | -5.15% | 16.9% | -17.9% | 3.9% | -14.2%
COC1(c2ccccc2)OC(=O)C(C)(C)c2ccccc21 (stereo unspecified) | -5.1% | 7.65% | 14.2% | 22.1% | 13.9% | 3.55%
COc1cc(OC)cc(N(C)Cc2cnc3nc(N)nc(N)c3c2C)c1 | 0.75% | 11.7% | 15.6% | 11.3% | 12.3% | -3.45%
COc1cc(C2c3cc4c(cc3OC3(OC)COC(=O)C23)OCO4)cc(OC)c1OC (stereo unspecified) | 0.4% | 13.4% | 4.9% | -13.9% | -21.1% | -21.4%
CNC(=O)OCCC(OC(=O)NC)C1CCC2C3CCC4CC(OC(=O)c5ccccc5)CCC4(C)C3CCC12C (stereo unspecified) | 37% | 1.7% | 4.9% | 23.3% | -4% | 8.8%
CN(C)/C=N/NC(=O)C(O)(c1ccccc1)c1ccccc1 | -7.45% | 9.8% | -7.85% | -0.25% | 1.55% | 7.15%
S=C(N/N=C\c1ccc(Cl)cc1Cl)Nc1ccc2cn[nH]c2c1 | 20% | 17.2% | 28.2% | -38% | 2% | 31.8%
Cc1cc2nc3n(c2cc1C)C(=O)c1cc2ccccc2cc1-3 | -8.55% | 0.6% | 3.1% | 7.7% | -10.4% | 2.7%
C[N+](C)(CC(=O)Nc1ccc(Cl)cc1)Cc1ccc2c(c1)CCCC2 | 99.5% (active) | 99.8% (active) | 99.8% (active) | 99% (active) | 99.3% (active) | 99.7% (active)
CCOC(=O)c1ccc(NCc2nc3c([nH]2)c(=O)n(C)c(=O)n3C)cc1 | -0.95% | -1.45% | -1.35% | -54.1% | -14.2% | 1.65%

Compound | growth inhibition [1] | growth inhibition [2] | growth inhibition [3] | growth inhibition [4] | growth inhibition [5] | growth inhibition [6]
C[C@H]1C(=O)CCC2[C@]3(C)CCC4(CO)[C@@H]5CC(C)(C)C(=O)C[C@]5(C)CC[C@]4(C)C3CC[C@@]21C (stereo partly specified) | -26.5% | -25.6% | -28.1% | 3.35% | -40.9% | 0.4%
C#CC(C)(C)OC(=O)Nc1ccc(Cl)cc1 | 27.4% | 16.2% | -0.35% | -44.2% | 7.9% | 13.1%
COC(=O)Nc1cccc(OC(=O)NC2CCCCC2)c1 | 12.1% | 32.7% | 15.1% | 4.25% | 33.8% | 16.4%
O=C(CCCCCCCCC(=O)NCC1(c2ccccc2)CCNCC1)NCC1(c2ccccc2)CCNCC1 | -27.5% | -23.6% | -15.2% | -3.25% | -23.9% | -11.2%
NCc1ccc(O)c(O)c1 | -13.9% | 19.9% | 15.3% | 13% | 5.6% | 10.1%
CC(=O)CC(SCCSCCSC(CC(C)=O)c1ccccc1)c1ccccc1 (stereo unspecified) | 6.9% | -3.65% | 5.05% | 17.1% | 3.95% | 14.7%
CCOC(=O)C(/C(=N/NC(=O)OC)C(=O)Nc1ccc(C(C)=O)cc1)c1cnc2ccccc2n1 (stereo unspecified) | 0.9% | -40.9% | -26.6% | 26.1% | -1.5% | 0.25%
CCCCOC(=O)CNC(=O)OC(C)(C)C | -4.5% | 11.8% | -10.1% | -2.1% | -3.25% | -15.5%
CCOC(=O)NC | 14.4% | 1.6% | -19.6% | 3.85% | -1% | 9.8%
COc1ccc2nc(C)cc(N=[N+]=[N-])c2c1 | -34.6% | 1.45% | -16.5% | -46.5% | 8.55% | 10.6%
CC(=O)CC(C)=Nc1ccc([N+](=O)[O-])cc1 | 1.75% | -3.9% | -6.7% | -34.5% | -16.6% | 2.3%
CC(C)CC(NC(=O)C(Cc1ccccc1)NC(=O)CNC(=O)CN)C(=O)O (stereo unspecified) (H-GGFL-OH; configuration not given here) | -1.55% | -4.05% | -11.4% | -5.05% | -1.9% | -12.4%
O=S=NCCCl | -14.3% | -14.6% | -13.2% | 1.5% | -10.8% | 0.35%
Clc1ccc(/C=N/c2ccccn2)cc1 | -37.2% | -51.4% | -22.8% | 19.9% | -54.1% | -31.1%
Clc1ccc(-c2nnc(-c3cccc4ccccc34)o2)cc1Cl | 10.1% | -32.3% | -29.5% | 54% | -47.9% | -15%
COc1cc(NS(C)(=O)=O)ccc1Nc1c2ccc(N(C)C)cc2nc2cc(N(C)C)ccc12 | 29.1% | -4.8% | 1.05% | 6.7% | -8.6% | -9.85%
Cc1nn(C)c(=O)c(N)c1-c1cc(-c2ccc(Cl)cc2)n[nH]1 | 13.9% | 4.45% | 19.9% | 20.1% | 18.1% | 13.9%
O=C(NN=C1CCCCC1)c1ccccc1 | -6% | -10.1% | -9.9% | -25.8% | -17.4% | 0.2%
Cc1cc2c(cc1C)NC(=O)CC(c1ccccc1)=N2 | 18% | -7.8% | 4.15% | 3.3% | 28.9% | 10.8%
CCc1nnc(CC)n1N1C(=O)CCC1=O | 24.1% | 28.1% | 26.2% | 11.1% | 24.8% | 21.7%
